Test results as given in the supplement of paper PMC13380429.

System: Vero E6 infected with SARS-CoV-2
Assay: inhibition of SARS-CoV-2 cytopathic effect; higher = more antiviral protection, active = above 15
Settings: 48 h

Measured: inhibition of SARS-CoV-2 cytopathic effect

Oc1cccc(O)c1 [resorcinol]
inactive: 1 nM -6.66% | 8.33 nM -5.24% | 100 nM -4.73% | 833.33 nM -2.6% | 10000 nM -2.66%

COc1cc(N2CCC(N)CC2)ccc1Nc1ncc(Cl)c(-c2c[nH]c3ccccc23)n1
inactive: 1 nM -1% | 8.33 nM 0.49% | 100 nM -1.87% | 833.33 nM -3.58% | 10000 nM -8.45%

OCCn1cc(-c2ccc3c(c2)CC/C3=N\O)c(-c2ccncc2)n1
inactive: 1 nM 8.04% | 8.33 nM 9.39% | 100 nM 8.46% | 833.33 nM 10.2% | 10000 nM 8.08%

O=[N+]([O-])c1ccccc1S(=O)(=O)NCC1CCC(CNC[C@H]2CCc3ccccc3C2)CC1 (stereo not given in full)
active: 10000 nM 42.4%
inactive: 1 nM 0.09% | 8.33 nM 1.35% | 100 nM -1.44% | 833.33 nM -4.04%

c1ccc(Cn2c(N3CCNCC3)nc3ccccc32)cc1 [lerisetron]
inactive: 1 nM 1.65% | 8.33 nM -0.34% | 100 nM -0.91% | 833.33 nM -3.79% | 10000 nM -5.52%

CC(C)[C@@H](C(=O)Nc1nccs1)c1ccc(Cl)cc1
inactive: 1 nM 0.5% | 8.33 nM 0.66% | 100 nM 1.05% | 833.33 nM 1.87% | 10000 nM 1.55%

CCOCCOc1ccccc1C(N)=O [etosalamide]
inactive: 1 nM -2.2% | 8.33 nM -0.59% | 100 nM -5.45% | 833.33 nM -5.67% | 10000 nM -2.33%

c1ccc2c(Cc3c[nH]c4ccccc34)c[nH]c2c1 [3,3'-diindolylmethane]
inactive: 1 nM 0.74% | 8.33 nM 0.3% | 100 nM 4.3% | 833.33 nM 4.76% | 10000 nM 3.8%

CC(C)CC(N)=O [isovaleramide]
inactive: 1 nM 1.36% | 8.33 nM -1.79% | 100 nM 1.18% | 833.33 nM 0.06% | 10000 nM 0.19%

CCCCC#Cc1nc(NC)c2ncn([C@@H]3O[C@H](CO)[C@@H](O)[C@H]3O)c2n1
inactive: 1 nM -0.9% | 8.33 nM -1.35% | 100 nM 0.37% | 833.33 nM -1.59% | 10000 nM -0.62%

CCOc1ccc(Nc2nc(-c3c(C)nc4ccccn34)cs2)cc1
inactive: 1 nM -1.73% | 8.33 nM -0.39% | 100 nM -1.68% | 833.33 nM 2.2% | 10000 nM 1.71%

CCC1(CC)C(=O)C=CNC1=O [pyrithyldione]
inactive: 1 nM 1.54% | 8.33 nM 0.58% | 100 nM -3.23% | 833.33 nM -6.45% | 10000 nM -4.46%

C=CC(=O)Nc1cccc(Oc2nc(Nc3ccc(N4CCN(C)CC4)cc3OC)ncc2Cl)c1
inactive: 1 nM -1.07% | 8.33 nM 3.52% | 100 nM -0.84% | 833.33 nM -9.12% | 10000 nM -11.8%

CC(=O)[C@]1(N)Cc2c(O)c3c(c(O)c2[C@@H](O[C@H]2C[C@H](O)[C@H](O)CO2)C1)C(=O)c1ccccc1C3=O [amrubicin]
inactive: 1 nM 2.67% | 8.33 nM -2.31% | 100 nM -3.18% | 833.33 nM -3.9% | 10000 nM -0.58%

Cc1cc(Cl)ccc1OCCCC(=O)NO [droxinostat]
inactive: 1 nM 4.45% | 8.33 nM 1.04% | 100 nM 1.23% | 833.33 nM 1.7% | 10000 nM -3.27%

CCNC(=O)[C@H]1O[C@@H](n2cnc3c(N)nc(NCCc4ccc(CCC(=O)O)cc4)nc32)[C@H](O)[C@@H]1O
inactive: 1 nM -1.55% | 8.33 nM -1.11% | 100 nM -2.43% | 833.33 nM -1.74% | 10000 nM 1.23%

CN1C[C@@H](NS(=O)(=O)N(C)C)C[C@@H]2c3cccc4c3c(cn4C)C[C@H]21 [mesulergine]
inactive: 1 nM -0.67% | 8.33 nM 0.79% | 100 nM 0.56% | 833.33 nM 0.39% | 10000 nM 1.25%

O=C(CCCl)NCCc1ccccc1 [fenaclon]
inactive: 1 nM 4.5% | 8.33 nM -2.28% | 100 nM 0.58% | 833.33 nM -1.53% | 10000 nM -1.25%

COC1CCN(c2cccc(-c3cc(NC(C)=O)nc(-n4nc(C)cc4C)n3)n2)CC1
inactive: 1 nM 0.48% | 8.33 nM 2.72% | 100 nM 2.53% | 833.33 nM 1.74% | 10000 nM -0.2%
